Sampled rows, rich in hits. Any-hit rate of the full collection: about 3.8%.
Smad3 inh: Smad3 (human) transcription factor binding inhibition; P84022; TR-FRET Smad3/Dy647-FoxH1 peptide binding, europium anti-His; inhibition, % at 25 µM; 88,000 compounds, 0.29% hits; AID 630;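 active = compounds that reduce the energy-transfer binding signal between the protein and its labelled peptide by more than half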;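 also: 0% = Smad3 plus labelled peptide maximal FRET and 100% = peptide-only background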
ERa SRC1 inh: blocks coactivator binding to human estrogen receptor alpha. P03372. TR-FRET ER-alpha LBD / SRC-1 peptide, estradiol-bound. inhibition, % at 25.6 µM. 86,000 compounds, 1.7% hits. AID 629; in the data active = inhibition above about 50%;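 also: 0% = receptor plus peptide control and 100% = peptide only without receptor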
Target sequence (P03372 whole entry, looked up, the tested form may be a part): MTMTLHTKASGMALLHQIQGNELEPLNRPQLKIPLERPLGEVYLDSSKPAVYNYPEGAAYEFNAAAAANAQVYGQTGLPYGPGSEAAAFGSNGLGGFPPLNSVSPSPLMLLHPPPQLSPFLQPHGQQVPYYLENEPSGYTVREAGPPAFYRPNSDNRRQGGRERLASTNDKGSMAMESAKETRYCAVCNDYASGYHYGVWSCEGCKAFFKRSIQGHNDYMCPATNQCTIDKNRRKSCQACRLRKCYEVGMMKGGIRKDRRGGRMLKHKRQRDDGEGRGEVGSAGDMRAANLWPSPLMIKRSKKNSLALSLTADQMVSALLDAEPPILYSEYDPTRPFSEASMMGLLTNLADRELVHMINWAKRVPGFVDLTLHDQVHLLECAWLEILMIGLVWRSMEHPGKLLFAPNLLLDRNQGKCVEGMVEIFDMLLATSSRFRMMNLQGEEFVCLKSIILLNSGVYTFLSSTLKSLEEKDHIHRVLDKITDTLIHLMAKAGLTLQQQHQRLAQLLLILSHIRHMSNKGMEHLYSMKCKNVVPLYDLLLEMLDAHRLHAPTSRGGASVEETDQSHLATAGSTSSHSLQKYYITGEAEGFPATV
ERb coact inh: ER-beta (human) coactivator binding inhibition. inhibition, % at 25.6 µM. TR-FRET ER-beta LBD / SRC1-Cy5 peptide binding; receptor agonist-loaded with 1 µM estradiol. 86,000 compounds, 1.3% hits. Q92731;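 active = compounds whose percent inhibition of the receptor-coactivator binding signal exceeds about 50% in the single-dose screen, limit read from the data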;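 also: 0% = receptor plus peptide wells without compound and 100% = peptide-only wells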
Candida biofilm: kills Candida albicans biofilms; C. albicans biofilm + clotrimazole, Alamar Blue; inhibition, % at 6 µM; 85,000 compounds, 0.14% hits;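 active = inhibition above 20%; inactive = inhibition below 20%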;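 also: preformed 24 hr biofilms exposed to compound for 48 hr; 0% = biofilm without compound and 100% = blank killed by clotrimazole plus chlorhexidine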
MT1-MMP txn act: MT1-MMP promoter transcription activation; 86,000 compounds, 0.16% hits; HT1080 MT1-MMP promoter luciferase reporter, luminescence, overnight; active compounds read high; activation factor at 10 µM;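 active = activation factor of at least 2 for MT1-MMP transcription at 10 µM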
ERa coact pot: enhances coactivator binding to human estrogen receptor alpha; P03372; TR-FRET ERalpha-LBD/SRC-Cy5 coactivator binding, 2 h; 100 = basal binding, no effect; coactivator binding (% of control), % at 25.6 µM; 86,000 compounds, 1.3% hits; in the data active = activity above about 200%;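 also: binding measured in presence of low estradiol as agonist stimulus; 0% = peptide alone without receptor and 100% = receptor with peptide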
An asterisk follows results filed as active; · = not tested or not shown; [ ] = remark or other dose.

SMILES | Smad3 inh | ERa SRC1 inh | ERb coact inh | Candida biofilm | MT1-MMP txn act | ERa coact pot
CCN(CC)c1ccc2cc(-c3nc4ccccc4[nH]3)c(=O)oc2c1 | 36.5 | 27.6 | 6.0 | 4.1 | · | 140.1
CCC1=C2CC[C@H]3C(=O)NC(=O)[C@H]3[C@H]2[C@@]2(C)C(=NCCc3c[nH]c4ccccc34)OC(=O)N2C1=O | · | · | · | · | 1.2 | ·
O=C(CSc1nnnn1-c1ccc2c(c1)OCCO2)OC1CCCCC1 | 9.1 | -7.5 | -1.3 | 1.4 | 1.4 | 212.5*
Cc1cccc2nc(Cn3c(=O)n(CCC(=O)NCc4ccco4)c(=O)c4sccc43)cc(=O)n12 | 6.8 | 2.0 | -4.9 | 3.4 | 1.1 | 98.6
CCN1C(=O)C(C(=O)Nc2ccc(OC)cc2)C2CC1(C)Oc1ccccc12 (configuration not stated) | 6.4 | -11.6 | 3.3 | 9.7 | 1.3 | 114.3
COc1cc(OC)cc(-c2nc(-c3cc4cc(C)ccc4nc3OC)no2)c1 | 21.1 | 10.8 | 36.9 | 4.8 | 0.9 | 174.9
O=C(CSc1nnc(-c2ccco2)n1Cc1ccccc1)NC(=O)NCc1ccccc1 | -2.2 | -2.5 | -8.4 | 8.5 | 1 | 108.5
Cc1cc(-c2ccccc2)nc2cc(C(=O)N(Cc3ccccc3)Cc3ccccc3)nn12 | 11.1 | -11.2 | -5.8 | 9.1 | 1.3 | 204.4*
Clc1cc2c(c(CSC3=NCN(CC4CC4)CN3)c1)OCOC2 | 3.9 | · | · | · | · | ·
Cc1cc(OCC(=O)Nc2ccc3oc(-c4ccncc4)nc3c2)ccc1Cl | -12.2 | 46.8 | 35.9 | 10.7 | 1 | 203.8*[fluorescence artefact?]
CCC(Sc1nc2cc3c(cc2c(=O)n1Cc1ccco1)OCO3)C(=O)Nc1ccccc1OC (configuration not stated) | 4.5 | 87.7*[fluorescence artefact?] | 31.8 | -0.3 | 0.9 | 144.0
N[C@@H](Cc1ccnnc1)C(=O)O | -7.9 | · | · | · | · | ·
COC(=O)[C@@H]1C[C@@H]2CC[C@@H](O)C[C@@H]2N1Cc1ccc(-c2ccccc2)cc1 | · | · | · | · | 1.1 | ·
CN(CC(=O)O)Cc1c[nH]c2ccccc12 | -8.3 | · | · | · | · | ·
O=C(O)CCCc1ccc2ccc3ccccc3c2c1 | -4.0 | · | · | · | · | ·
O=C(Nc1ccc2oc(-c3ccccc3F)nc2c1)c1cncc(Br)c1 | 3.0 | 53.7* | 28.3 | 8.4 | 1 | 164.0
COCCN(CCOC)C(=O)c1c[nH]c2ccc(S(=O)(=O)N(C)c3ccc(F)cc3)cc2c1=O | 8.3 | 53.4*[fluorescence artefact?] | 17.4 | 2.3 | 1.2 | 52.3
O=C(NCc1ccco1)c1c[nH]c2ccc(S(=O)(=O)N3CCOCC3)cc2c1=O | -10.2 | 12.8 | 9.4 | 1.1 | 1.2 | 74.0
COc1cccc(NC2SC(=O)N(c3ccccc3)C2=O)c1 (configuration not stated) | -7.5 | -15.9 | -2.1 | 10.7 | 1.4 | 203.6*
COc1cc(NC(=O)c2ccccc2)c(OC)cc1NC(C)=O | 2.6 | -45.4 | -3.9 | -0.4 | 1.1 | 88.1
C/C(N[O-])=C(\C)[N+]([O-])=[Co].CC(=N\[O-])/C(C)=N/[O-].C[CH-][C@@H](C)O.c1ccncc1 | 65.8* | · | · | · | · | ·
CC(=O)Nc1ccc(OC(=O)CC2SC(=O)NC2=O)cc1 (configuration not stated) | -6.7 | 40.7 | 56.3* | 11.3 | 1.1 | 70.1
CC1CCCCC1NC(=O)CSc1nc2ccccc2c(=O)n1Cc1ccco1 (configuration not stated) | -11.7 | 26.9 | 10.8 | 4.3 | 1.2 | 130.7
COC(=O)[C@@]1(Cc2ccc(OC)cc2)[C@H]2c3cc(C(=O)N(C)C)n(CCSCCO)c3C[C@H]2CN1C(=O)c1ccccc1 | · | · | · | · | 1.2 | ·
[Cu].c1ccc2c(c1)-c1nc-2nc2[n-]c(nc3nc(nc4[n-]c(n1)c1ccccc41)-c1ccccc1-3)c1ccccc21 | -7.6 | · | · | · | · | ·
SMILES | Smad3 inh | ERa SRC1 inh | ERb coact inh | Candida biofilm | MT1-MMP txn act | ERa coact pot
COc1ccc(OC)c(N)c1 | 2.4 | 91.2*[fluorescence artefact?] | 62.7*[fluorescence artefact?] | 8.4 | 1.5 | -0.2
CCOc1ccccc1NC(=O)CSc1ncnc2c1oc1ccccc12 | 4.8 | 30.9 | 40.5 | 4.7 | 1 | 274.2*[fluorescence artefact?]
COc1ccc(NCc2c(O)ccc3ccccc23)cc1 | 27.8 | · | · | · | · | ·
Cc1nnc(SCC(=O)NCc2ccco2)[nH]c1=O | 2.9 | -52.1 | 3.1 | -3.4 | 1.1 | 84.5
O=C(CSc1ncnc2c1oc1ccccc12)Nc1nc2ccccc2s1 | 6.6 | 42.3 | 18.4 | 0.4 | · | 75.0
CCc1nnc(NC(=O)CN2CCN(c3ccc(Cl)cc3)CC2)s1 | -8.4 | -23.1 | -15.8 | 4.8 | 1.3 | 114.1
Cc1ccc(C(=O)NCC(=O)OCC(=O)c2c(N)n(C)c(=O)n(C)c2=O)s1 | 3.7 | 52.6* | 50.0* | 2.8 | 1.1 | 64.0
C[C@@H](N=C(N)N)C(=O)O | -4.6 | · | · | · | · | ·
O=C(Nc1ccc2oc(-c3ccncc3)nc2c1)c1c(F)c(F)c(F)c(F)c1F | -22.3 | 22.2 | 10.9 | -4.0 | 1.1 | 265.7*
